Measured values: PubChem BioAssay (Tox21)
Records with an inconclusive call do not appear. Activity calls are given as the source filed them. Unless noted, calls follow the shape of the dose curve; as a rule, active = well fitted curve in the direction sought with a large enough effect in the repeat runs; inconclusive = weak or mixed curves; inactive = no such curve, though single readings can be large; an effect the other way counts as inactive or inconclusive.

Assays:
[1] = qHTS RealTime-Glo MT Cell Viability Assay in HEK293 cells - 0 hour (AID 1224880); also: top concentration of the series differs between compounds; nearly all actives have a fitted effect of over 45% in size
In short: (§1)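 Nonlytic bioluminescent viability monitoring. HEK293 at 600 cells/well with reagent; 5 h settle; compound transfer by pintool; plates held at 37 C and read at set time points.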

[2] = A CellTox Green Cytotoxicity Assay to monitor cytotoxicity in HEK293 cells - 32 hour (AID 1224881); also: nearly all actives have a fitted effect of over 40% in size
In short: (§2)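 Cytotoxicity was tracked continuously in HEK293 cells by a DNA-binding dye excluded from viable cells. Compounds were transferred in DMSO 5 h after seeding; fluorescence was recorded at intervals up to 40 h.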

[3] = A CellTox Green Cytotoxicity Assay to monitor cytotoxicity in HepG2 cells - 0 hour (AID 1224882); also: nearly all actives have a fitted effect of over 35% in size
In short: (§3)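 Real-time, homogeneous cytotoxicity readout: dead-cell DNA staining by CellTox Green in HepG2 monolayers, fluorescence measured at timed intervals up to 40 h of continuous compound exposure.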

[4] = A CellTox Green Cytotoxicity Assay to monitor cytotoxicity in HepG2 cells - 32 hour (AID 1224883); also: nearly all actives have a fitted effect of over 50% in size
In short: as §3

[5] = A CellTox Green Cytotoxicity Assay to monitor cytotoxicity in HEK293 cells - 8 hour (AID 1224884); also: nearly all actives have a fitted effect of over 35% in size
In short: as §2

[6] = qHTS RealTime-Glo MT Cell Viability Assay in HepG2 cells - 16 hour (AID 1224885); also: nearly all actives have a fitted effect of over 50% in size
In short: (§4)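 Viability was tracked continuously by NanoLuc luminescence from prosubstrate reduced by living HepG2 cells, at successive time points over 40 h of compound exposure. Cells with reagent were preincubated 5 h at 37 °C before compound addition.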

[7] = qHTS RealTime-Glo MT Cell Viability Assay in HEK293 cells - 24 hour (AID 1224886); also: top concentration of the series differs between compounds; nearly all actives have a fitted effect of over 50% in size
In short: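 Viability tracked continuously by luminescence as live cells reduce a prosubstrate for NanoLuc; HEK293 cells preincubated 5 h, compound-treated at 37 C, and read at 0, 8, 16, 24, 32 and 40 h.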

[8] = qHTS RealTime-Glo MT Cell Viability Assay in HEK293 cells - 8 hour (AID 1224887); also: top concentration of the series differs between compounds; nearly all actives have a fitted effect of over 50% in size
In short: as §1

[9] = A CellTox Green Cytotoxicity Assay to monitor cytotoxicity in HEK293 cells - 16 hour (AID 1224888); also: nearly all actives have a fitted effect of over 35% in size
In short: as §2

[10] = qHTS RealTime-Glo MT Cell Viability Assay in HepG2 cells - 0 hour (AID 1224889); also: nearly all actives have a fitted effect of over 50% in size
In short: as §4

[11] = A CellTox Green Cytotoxicity Assay to monitor cytotoxicity in HepG2 cells - 8 hour (AID 1224890); also: nearly all actives have a fitted effect of over 45% in size
In short: as §3

[12] = qHTS assay to identify small molecule antagonists of the estrogen receptor alpha (ER-alpha) signaling pathway using the BG1 cell line in the presence of 0.1 nM 17-beta-estradiol - cell viability counter screen (AID 1259241); also: nearly all actives have a fitted effect of over 40% in size
In short: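 The cell line endogenously expresses full-length ER-alpha and carries four EREs driving luciferase. Cells are cultured 5 days hormone-free, treated 22 hr with compounds and 0.1 nM estradiol, then viability is read by fluorescence.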

[13] = qHTS assay to identify small molecule antagonists of the androgen receptor (AR) signaling pathway using the MDA cell line in the presence of 0.5 nM R1881 - cell viability counter screen (AID 1259242); also: nearly all actives have a fitted effect of over 45% in size
In short: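 Cytotoxicity toward MDA-kb2 cells is measured by CellTiter-Fluor live-cell protease fluorescence after 16 hr compound exposure at 37C in the presence of 0.5 nM R1881 stimulator.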

[14] = target: Estrogen receptor (Homo sapiens) (UniProt P03372); assay: qHTS assay to identify small molecule antagonists of the estrogen receptor alpha (ER-alpha) signaling pathway using the BG1 cell line in the presence of 0.1 nM 17-beta-estradiol (AID 1259244); also: nearly all actives have a fitted effect of over 50% in size
In short: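 After 5 days in hormone-depleted medium (charcoal-stripped serum, no phenol red), VM7Luc4E2 cells were seeded, incubated 24 h, then co-treated with compound and 0.1 nM (final) estradiol for 22 h before luminescence detection.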

[15] = qHTS assay to identify small molecule HDAC inhibitors (AID 1259364); also: top concentration of the series differs between compounds; nearly all actives have a fitted effect of over 45% in size
In short: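 Homogeneous cell-based luminescent assay of endogenous class I/II HDAC activity; HCT-116 cells, 2 h compound exposure, 30 min HDAC-Glo development at RT.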

[16] = qHTS assay to identify small molecule HDAC inhibitors - cell viability counter screen (AID 1259365)
In short: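 Viability readout: CellTiter-Glo luminescence. Wild-type HCT-116 cells, 2hr compound treatment following overnight attachment at 37 C.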

[17] = qHTS assay to identify small molecule agonists of the sonic hedgehog signaling (Shh) pathway - cell viability counter screen (AID 1259366); also: nearly all actives have a fitted effect of over 50% in size
In short: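 Viability measured fluorometrically (CellTiter-Fluor, 1hr, 37C) in 3T3 Gli1-Luc reporter cells after 23hr compound exposure within a 24hr incubation at 37C/5% CO2.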

[18] = qHTS assay to identify small molecule antagonists of the sonic hedgehog signaling (Shh) pathway - cell viability counter screen (AID 1259367); also: nearly all actives have a fitted effect of over 55% in size
In short: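 After a 4 hr settling period, 3T3 Gli1-Luc cells were treated with DMSO-dissolved chemicals and conditioned medium, kept 24 hr at 37C in 5% CO2, and assayed for viability by CellTiter-Fluor fluorescence following 1 hr reagent incubation.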

[19] = target: Androgen receptor (Homo sapiens) (UniProt P10275); assay: qHTS assay to identify small molecule antagonists of the androgen receptor (AR) signaling pathway using the MDA cell line in the presence of 0.5 nM R1881 (AID 1259243); also: nearly all actives have a fitted effect of over 50% in size
In short: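 Steps: seed MDA-kb2 cells, incubate 5 hr at 37C; pin-transfer compounds in DMSO; add R1881 to 0.5 nM final; incubate 16 hr; add ONE-Glo, wait 30 min at room temperature; read luminescence.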

[20] = qHTS assay to identify small molecule phospholipidosis (PLD) inducers (AID 1259344; active = well fitted curve in the direction sought with a large enough effect; an effect the other way counts as inactive or inconclusive)
In short: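 HepG2 cells grown on collagen I take up LipidTOX Red while exposed to compound for 24 h; after fixation they are imaged at 20x and pit metrics are extracted.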

Measured: Potency

Sequence of Estrogen receptor (Homo sapiens) (P03372 whole entry, looked up): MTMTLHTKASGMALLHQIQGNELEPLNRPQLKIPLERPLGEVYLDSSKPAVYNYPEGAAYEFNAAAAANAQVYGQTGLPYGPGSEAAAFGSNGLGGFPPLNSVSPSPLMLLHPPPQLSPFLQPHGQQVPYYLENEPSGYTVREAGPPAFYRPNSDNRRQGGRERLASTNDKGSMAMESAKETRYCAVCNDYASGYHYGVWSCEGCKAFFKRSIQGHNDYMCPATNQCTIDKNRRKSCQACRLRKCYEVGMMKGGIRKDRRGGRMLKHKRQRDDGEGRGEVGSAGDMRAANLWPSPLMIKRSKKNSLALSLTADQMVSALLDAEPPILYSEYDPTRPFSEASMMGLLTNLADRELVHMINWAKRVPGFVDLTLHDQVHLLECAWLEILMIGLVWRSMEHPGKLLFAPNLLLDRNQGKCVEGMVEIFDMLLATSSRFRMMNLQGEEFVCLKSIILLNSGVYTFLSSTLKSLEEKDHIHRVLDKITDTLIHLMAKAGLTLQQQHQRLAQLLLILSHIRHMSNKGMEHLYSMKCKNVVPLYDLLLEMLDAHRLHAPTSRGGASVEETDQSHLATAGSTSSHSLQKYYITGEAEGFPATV
Sequence of Androgen receptor (Homo sapiens) (P10275 whole entry, looked up): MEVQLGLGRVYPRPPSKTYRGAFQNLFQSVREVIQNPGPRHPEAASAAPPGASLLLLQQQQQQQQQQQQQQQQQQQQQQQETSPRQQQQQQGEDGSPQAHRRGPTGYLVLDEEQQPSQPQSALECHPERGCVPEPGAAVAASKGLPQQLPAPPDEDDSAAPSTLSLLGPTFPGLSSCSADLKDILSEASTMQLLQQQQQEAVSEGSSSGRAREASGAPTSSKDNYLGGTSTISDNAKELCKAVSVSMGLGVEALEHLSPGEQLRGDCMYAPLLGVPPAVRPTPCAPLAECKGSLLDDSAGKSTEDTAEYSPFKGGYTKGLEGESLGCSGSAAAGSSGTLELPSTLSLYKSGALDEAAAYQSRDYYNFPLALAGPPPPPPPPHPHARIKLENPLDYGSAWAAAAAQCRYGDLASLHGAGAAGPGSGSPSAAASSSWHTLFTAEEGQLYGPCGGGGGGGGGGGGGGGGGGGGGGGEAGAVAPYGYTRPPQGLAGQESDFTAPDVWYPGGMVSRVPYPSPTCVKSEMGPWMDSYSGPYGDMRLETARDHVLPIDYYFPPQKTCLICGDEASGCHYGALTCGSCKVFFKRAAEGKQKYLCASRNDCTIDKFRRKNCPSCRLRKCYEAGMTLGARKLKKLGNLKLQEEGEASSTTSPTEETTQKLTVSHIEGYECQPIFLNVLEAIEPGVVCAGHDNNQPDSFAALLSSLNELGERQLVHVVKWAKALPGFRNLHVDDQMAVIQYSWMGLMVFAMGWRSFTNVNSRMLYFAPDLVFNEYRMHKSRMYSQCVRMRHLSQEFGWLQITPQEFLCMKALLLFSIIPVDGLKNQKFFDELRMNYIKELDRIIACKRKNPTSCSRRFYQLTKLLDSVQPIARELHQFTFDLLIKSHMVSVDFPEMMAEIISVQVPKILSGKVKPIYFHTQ

CC(C)c1ccc(C(=O)N=C(N)N)cc1S(C)(=O)=O
inactive: [1] | [2] | [3] | [4] | [5] | [6] | [7] | [8] | [9] | [10] | [11] | [12] | [13] | [14] | [15] | [16] | [17] | [18]

COc1cc(NS(=O)(=O)c2ccc(N)cc2)nc(C)n1
inactive: [1] | [2] | [3] | [4] | [5] | [6] | [7] | [8] | [9] | [10] | [11] | [12] | [13] | [14] | [15] | [16] | [17] | [18]

CCCCOCCOC(=O)c1cccnc1
inactive: [1] | [2] | [3] | [4] | [5] | [6] | [7] | [8] | [9] | [10] | [11] | [12] | [13] | [19] | [14] | [15] | [16] | [17] | [18]

Cc1ccc(N(CC2=NCCN2)c2cccc(O)c2)cc1
inactive: [1] | [2] | [3] | [4] | [5] | [6] | [7] | [8] | [9] | [10] | [11] | [12] | [13] | [14] | [15] | [16]

CC(=O)Oc1cccc(O)c1
inactive: [1] | [2] | [3] | [4] | [5] | [6] | [7] | [8] | [9] | [10] | [11] | [12] | [13] | [14] | [20] | [15] | [16] | [17]

CC(=O)OCC(C)C
inactive: [1] | [2] | [3] | [4] | [5] | [6] | [7] | [8] | [9] | [10] | [11] | [12] | [13] | [19] | [14] | [15] | [16] | [17] | [18]

CCOc1ncc(F)c(=O)[nH]1
inactive: [1] | [2] | [3] | [4] | [5] | [6] | [7] | [8] | [9] | [10] | [11] | [12] | [13] | [14] | [15] | [16] | [17] | [18]
